Common to all, as to assay: NCI-60 one-dose screen, 48 h (100 = growth as untreated, 0 = no growth, -100 = all killed)
Common to all, as to settings: 10 µM unless noted

Experiment [1] relates to T-47D breast.
Experiment [2] has as its system BT-549 breast.
The test system of experiment [3] is MDA-MB-435 melanoma.
For experiment [4], the system named is SW-620 colon.
Experiment [5] concerns MCF7 breast.
In experiment [6] the test system is HCT-116 colon.
Experiment [7] relates to HCC-2998 colon.
The test system of experiment [8] is KM12 colon.

15 compounds from PubChem BioAssay (NCI) can be followed below.

About 83,000 compounds went through this panel and 20% of them were active in at least one assay; those are over-represented in the sample as a whole.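 The test compound was applied at a single concentration to cells in 96-well plates for 48 hours, and percent growth was recorded.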 A number with no mark means an inactive call. Activity calls are given as the source filed them. Rule for the calls: active = growth percent below 10; inactive = the rest.

With `CC(=O)N1N=C(c2ccc(C(F)(F)F)cc2)CC1c1ccc2c(c1)OCO2` (stereo not given), the growth in experiment [1] was 86.2%; in experiment [2] it was 93.7%; in experiment [3], 78.2%; in experiment [4] it was 88.4%; in experiment [5] it was 78.6%; in experiment [6] it was 45.5%. In addition, the growth was 94.3% in experiment [7] and 89.2% in experiment [8].

For `CC1c2ccccc2-c2ccccc2N1C` (stereo not given), the growth in experiment [1] is 85.7%; in experiment [2], 103%; in experiment [3], 119%; in experiment [4], 108%; in experiment [5] it was 99.4%; in experiment [6], 96%. Besides, the values for the growth in experiment [7] and in experiment [8] were 105% and 104%, respectively.

Take `CC[N+](CCCCCCCCCC[N+](CC)(c1ccccn1)c1ccccn1)(c1ccccn1)c1ccccn1`: the growth in experiment [1] is 13.8%; in experiment [2] it was 19.1%; in experiment [3], -15.1% (active); in experiment [4], 10.1%; in experiment [5] it was 7.81% (active); in experiment [6], 9.06% (active). Moreover, the growth in experiment [7] was 13.3%; in experiment [8], 5.01% (active).

As for `O=C1/C=C/[C@@H](O)[C@@H]2C[C@@H](O)C[C@H]2/C=C/CCC[C@H](CO)O1`, the growth was 32.5% in experiment [1]; 20.1% in experiment [2]; 18.5% in experiment [3]; 10.5% in experiment [4]; -2.04% (active) in experiment [5]; 2.08% (active) in experiment [6]. Besides, the growth in experiment [7] is -22.5% (active); in experiment [8], 2.96% (active).

In the case of `Cc1csc(C#Cc2cncc(O)c2)n1`, the growth in experiment [1] was 98.3%; in experiment [2] it was 113%; in experiment [3] it was 96.8%; in experiment [4] it was 113%; in experiment [5] it was 97.8%; in experiment [6] it was 103%. Also, the growth in experiment [7] is 107%; in experiment [8], 125%.

In the case of `O=C1C(=O)c2c(nc3ccc(Cl)cn23)-c2ccccc21`, the growth in experiment [1] is -55.8% (active); in experiment [2], -99.4% (active); in experiment [3] it was -89.5% (active); in experiment [4] it was -100% (active); in experiment [5] it was -88% (active); in experiment [6], -95.3% (active). The growth in experiment [7] was -95.8% (active); in experiment [8] it was -68.7% (active).

Consider `O=C1/C(=C/c2ccc(F)cc2)Cc2ccccc21`, for which the growth was 103% in experiment [1]; 89.6% in experiment [2]; 107% in experiment [3]; 104% in experiment [4]; 27.3% in experiment [5]; 87.9% in experiment [6]. Further, the growth was 89.9% in experiment [7] and 106% in experiment [8].

On to `COc1ccc(-c2ccc(O)c(C(=O)/C=C/c3cc(OC)c(OC)c(OC)c3)c2)cc1`, for which the growth in experiment [1] is 67%; in experiment [2], 90.4%; in experiment [3], 64.6%; in experiment [4], 88.6%; in experiment [5] it was 64.2%; in experiment [6] it was 68.8%. Besides, the results for the growth in experiment [7] and in experiment [8] were 100% and 79.9%, respectively.

For `Cc1ccc(S(=O)(=O)N2CCN(C(=O)CSc3nc4ccc(C)cc4[nH]3)CC2)cc1`, the growth in experiment [1] was 99.8%; in experiment [2] it was 106%; in experiment [3], 109%; in experiment [4], 102%; in experiment [5], 98.3%; in experiment [6], 103%. The growth in experiment [7] was 122%; in experiment [8] it was 105%.

As to `C1CCC(C(CC2CCCCN2)C2CCCCC2)CC1` (stereo not given), the growth in experiment [1] was -48.9% (active); in experiment [2], 41.1%; in experiment [3], -73.8% (active); in experiment [4], -84.6% (active); in experiment [5] it was -62.6% (active); in experiment [6] it was -94.1% (active). For the same compound, the results for the growth in experiment [7] and in experiment [8] were -90.6% (active) and -54.1% (active), respectively.

For `C/C(=C\CCc1ccsc1)CC/C=C(\C)CCCN1CCSCC1`, the growth in experiment [1] was 70.1%; in experiment [2], 97.1%; in experiment [3], 85.9%; in experiment [4] it was 92%; in experiment [5], 90.9%; in experiment [6] it was 77.7%. Moreover, the growth in experiment [7] was 96.4%; in experiment [8], 84.3%.

For `CCOC(=O)c1cc2oc(/C=C/c3cc(=O)c4cc(Cl)ccc4o3)cc2[nH]1`, the growth in experiment [1] is 68.4%; in experiment [2] it was 53.5%; in experiment [3], 88.2%; in experiment [4], 82.5%; in experiment [5] it was 40.2%; in experiment [6] it was 81.2%. Further, the growth is 98.1% in experiment [7] and 62.8% in experiment [8].

In the case of `O=c1c2c(=NCCCN3CCCC3)cc3c(=O)n(CCCN4CCCC4)c(=O)c4c(NCCCN5CCCC5)cc(c(O)n1CCCN1CCCC1)c2c4-3`, the growth in experiment [1] is -6.25% (active); in experiment [2] it was -29.9% (active); in experiment [3] it was -62.4% (active); in experiment [4], -3.24% (active); in experiment [5], 0.241% (active); in experiment [6] it was 2.72% (active). Moreover, the growth is -43.1% (active) in experiment [7] and 0.818% (active) in experiment [8].

`COC(=O)c1cc2oc(/C=N\NC(=O)c3cc4oc(C)c(C)c4[nH]3)cc2[nH]1`: the growth was 90.2% in experiment [1]; 91.3% in experiment [2]; 96.6% in experiment [3]; 108% in experiment [4]; 86.8% in experiment [5]; 101% in experiment [6]. The growth in experiment [7] was 101%; in experiment [8] it was 108%.

Take `N#CC(C#N)C(C#N)C#N`: the growth in experiment [1] was 87.9%; in experiment [2] it was 89.5%; in experiment [3], 99.8%; in experiment [4], 99.1%; in experiment [5], 95.5%; in experiment [6], 86.8%. Further, the growth in experiment [7] is 98.4%; in experiment [8], 102%.
